The text below walks through data of ChEMBL document CHEMBL3988442, “University of Dundee, Small-Polar-MMV Screening Library” (2021).

Structures are written as SMILES.

Experiment [1] addresses T1, Aspartate--tRNA(Asp/Asn) ligase (Mycobacterium tuberculosis (strain ATCC 25618 / H37Rv)) (UniProt P9WFW3).
T1 sequence (whole entry): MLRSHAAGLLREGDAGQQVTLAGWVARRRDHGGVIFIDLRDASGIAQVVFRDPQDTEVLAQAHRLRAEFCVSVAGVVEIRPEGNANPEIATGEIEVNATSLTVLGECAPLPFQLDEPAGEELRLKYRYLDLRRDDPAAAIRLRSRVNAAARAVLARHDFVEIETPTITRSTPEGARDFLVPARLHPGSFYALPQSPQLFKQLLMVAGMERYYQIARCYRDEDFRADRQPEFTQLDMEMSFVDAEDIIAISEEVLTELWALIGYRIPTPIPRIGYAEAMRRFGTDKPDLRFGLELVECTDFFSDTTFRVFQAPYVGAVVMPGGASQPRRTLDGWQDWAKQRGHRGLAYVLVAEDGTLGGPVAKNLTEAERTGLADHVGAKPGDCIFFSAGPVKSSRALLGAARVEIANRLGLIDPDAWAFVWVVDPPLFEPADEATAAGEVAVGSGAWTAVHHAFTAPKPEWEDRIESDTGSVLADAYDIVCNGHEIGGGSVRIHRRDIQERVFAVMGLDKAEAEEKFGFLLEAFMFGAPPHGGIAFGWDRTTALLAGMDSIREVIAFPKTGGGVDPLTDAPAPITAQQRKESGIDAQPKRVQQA
In words: Assay for Asp RNA synthetase-1 from Mycobacterium tuberculosis. The format is functional. Details: scale not given: direction of the effect not stated beside the values. The conditions noted are these: 30 µM.

Experiment [2] has as its target Shiga toxin 2 (Escherichia coli O157:H7) (UniProt P09385+P09386). In words: E. coli 0.157:H7 Shiga Toxin SOP - stx2 screening assay. The experiment is classed as functional. Further details: scale not given: direction of the effect not stated beside the values. The conditions noted are these: 30 µM.

Regarding `CCOCC1CN(C)Cc2cnn(CC3CCCC3)c21` (centres undefined), the figures for the Percent Effect in experiment [1] and in experiment [2] were -2.58% and -8.48%, respectively.

With `CCc1cnc(C)nc1NCCN1CCCCCC1`, the Percent Effect in experiment [1] is 4.13%; in experiment [2] it was -69.6%.

Turning to `Cc1cnc(N2CC3(CCN(C(=O)c4ccoc4)C3)C2)nc1`, the results for the Percent Effect in experiment [1] and in experiment [2] were 0.713% and -36.5%, respectively.

As to `c1csc(N2CCCN(Cc3nc(C4CC4)no3)CC2)n1`, the values for the Percent Effect in experiment [1] and in experiment [2] were -1.91% and 12.8%, respectively.

Turning to `CN(C)C(=O)[C@@H]1CCO[C@@H]2CCN(CCc3ccccc3)C[C@@H]21`, the Percent Effect in experiment [1] was -3.08%; in experiment [2] it was 1.17%.

Regarding `O=C(CCn1ccc2cc(Br)ccc21)NCc1ccc(C(=O)O)cc1`, the Percent Effect came out at 8.3% in experiment [1] and 30.7% in experiment [2].

For the compound `CN(C)C(=O)N1CCN(Cc2nnc(C(C)(C)C)o2)CC1`, the figures for the Percent Effect in experiment [1] and in experiment [2] were -2.73% and 3.28%, respectively.

As for `CC(C)c1nn(C)c(Cl)c1CNCC(O)c1cccc(F)c1` (centres undefined), the Percent Effect is -0.173% in experiment [1] and 10.3% in experiment [2].

As for `CN(C)CC(=O)N1CCC2(CC1)CN(c1ccsc1)C(=O)CO2`, the figures for the Percent Effect in experiment [1] and in experiment [2] were 5.4% and -4%, respectively.

For the compound `Cc1nn(CC(=O)N2CCCC2Cn2cccn2)c(C)c1Cl` (centres undefined), the Percent Effect in experiment [1] was 0.155%; in experiment [2], -3.65%.

For the compound `CC1CCc2nc(O)c(C(=O)NCc3cccc(F)c3)cc2C1` (centres undefined), the Percent Effect in experiment [1] is 1.04%; in experiment [2], -8.04%.

Take `O=C(c1ccccn1)N1CCCC(c2nccn2Cc2ccncc2)C1` (centres undefined): the Percent Effect in experiment [1] turned out to be 6.99%; in experiment [2], 4.41%.

As to `Cc1ccc(CC(=O)N(C)CC2(O)CCN(c3ccccn3)C2)s1` (centres undefined), the Percent Effect is 5.23% in experiment [1] and -0.365% in experiment [2].

As to `Cc1nn(C)c(C)c1NC(=O)CN1CCc2c(nc(C(C)C)n2C)C1`, the Percent Effect in experiment [1] was -0.413%; in experiment [2], 5.73%.

Turning to `COc1ccccc1[C@@H]1CN(C(=O)c2csc(C)n2)C[C@H]1C(=O)O`, the Percent Effect in experiment [1] was 2.17%; in experiment [2] it was -9.43%.

As for `COc1cc(CN2CCN(c3cccc(OC)c3)C(=O)C2)cc(OC)c1`, the figures for the Percent Effect in experiment [1] and in experiment [2] were -1.98% and -8.17%, respectively.

As to `O=C(CC1CCCC1)N1C[C@@H]2CCN(c3cccnc3)C[C@@H]2C1`, the Percent Effect in experiment [1] was 2%; in experiment [2], -5.1%.
